An excerpt weighted towards active compounds, which were near 2.2% of everything screened.
PPC-1+TRAIL kill – compounds killing PPC-1 cancer cells with TRAIL present (potentiator screen, no TRAIL-free arm). hit rate 0.41% among 220,000. cell killing (% activity), % at 4 µM or 5 µM. PPC-1 cells + TRAIL, ATPLite viability luminescence;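 active = cell killing above 50% in the first pass at 4 µM, then a duplicate retest at 5 µM averaging 50% or more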;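 also: plate controls were cells with TRAIL plus DMSO for no effect and medium-only wells lacking cells for full effect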
HIF-2a inh – blocks HIF-2a reporter activity | 786-0 RCC cells HIF-2a reporter, luciferase luminescence, overnight | inhibition, % at 18.8 µM | hit rate 0.72% among 360,000 | AID 624352;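 active = inhibition of the luminescence signal of 40% or more relative to plate controls, in a single-dose primary screen at 18.75 µM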
CF NFkB block – inhibitors of cystic fibrosis induced NF-kB | AID 588850 | hit rate 0.86% among 360,000 | KKLEB NF-kB-GFP reporter, PAF-induced, GFP fluorescence overnight | inhibition, % at 5 µM;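 active = at least 50% inhibition at 5 µM, scaled per plate between neutral and stimulator controls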;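 also: PAF is a Pseudomonas aeruginosa culture filtrate used as stimulus; plate controls were PAF-stimulated DMSO wells for no effect and unstimulated DMSO wells for full effect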
KKLEB tox – counter-screen for CF NF-kB inhibitors: cytotoxicity; AID 602141; hit rate 0.36% among 360,000; KKLEB CF airway cells viability, ATPlite luminescence, overnight; hits give low values; cells stimulated with P. aeruginosa culture filtrate; activity change (cytotoxicity), % at 5 µM;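 active = corrected activity change at or below -50% at 5 µM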
TRAIL sens C8 – sensitizes caspase-8 expressing cells to TRAIL; inhibition (viability loss, TRAIL sensitization), % at 10 µM; hit rate 1% among 360,000; AID 624354; NB7+C8 cells + TRAIL, ATPlite viability luminescence;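 active = compounds causing at least 50% loss of cell viability in the single-dose screen, relative to plate controls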
hiPSC survival – increases survival of single human iPS cells; hiPSC single-cell survival, ATPlite luminescence; 100% = ROCK inhibitor wells, 0% = DMSO; survival enhancement, % at 20 µM; hit rate 0.044% among 360,000; AID 602274; in the data active = survival enhancement above about 18%;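 also: cells exposed to compounds for 16 hours before the ATP read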
PPC1 cytotox – kills PPC-1 cells; shares compounds with PPC-1+TRAIL kill; PPC-1 viability, ATPlite luminescence, overnight; cytotoxicity, % at 5 µM; hit rate 50% among 1,200;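 active = reconfirmed compounds whose average cytotoxicity reaches 50% or more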;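 also: 0% = DMSO-treated cells and 100% = wells holding medium but no cells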
* hit, by the source's call.

Results for CCOC(=O)c1cccc(NC(=O)/C=C/c2cccc([N+](=O)[O-])c2)c1 ?
PPC-1+TRAIL kill: 6; HIF-2a inh: -59; CF NFkB block: -7; KKLEB tox: -8; TRAIL sens C8: 1; hiPSC survival: -2

Results for CN1CCN(CC(O)COc2ccc(Cl)cc2)CC1 (configuration not stated) ?
PPC-1+TRAIL kill: 0; HIF-2a inh: 15; CF NFkB block: 3; KKLEB tox: -3; TRAIL sens C8: -6; hiPSC survival: 1; PPC1 cytotox: -16

Results for CCc1ccc(NC(=S)Nc2cccc3cnccc23)cc1 ?
PPC-1+TRAIL kill: -3; HIF-2a inh: -212; CF NFkB block: -5; KKLEB tox: -1; TRAIL sens C8: 7; hiPSC survival: 1; PPC1 cytotox: -6

How did O=C1C(Cl)=C(Nc2ccc3cn[nH]c3c2)C(=O)c2ccccc21 do in these assays?
PPC-1+TRAIL kill: 76*; HIF-2a inh: 95*; CF NFkB block: 94*; KKLEB tox: -92*; TRAIL sens C8: 72*; hiPSC survival: 15; PPC1 cytotox: 69*

Results for Nc1nc(Nc2ccc(Cl)cc2)nc2ccccc12 ?
PPC-1+TRAIL kill: 79*; HIF-2a inh: -76; CF NFkB block: 8; KKLEB tox: -55*; TRAIL sens C8: 76*; hiPSC survival: -4; PPC1 cytotox: 80*

How did O=C(N/N=C/c1cccc2nccnc12)c1ccccc1O do in these assays?
PPC-1+TRAIL kill: 20; HIF-2a inh: 9; CF NFkB block: 21; KKLEB tox: -4; TRAIL sens C8: 6; hiPSC survival: 0

What do the screens show for `COc1ccc(-c2cc(C#N)nc(Cl)n2)cc1`?
PPC-1+TRAIL kill: 22; HIF-2a inh: 14; CF NFkB block: 1; KKLEB tox: -10; TRAIL sens C8: 21; hiPSC survival: 3; PPC1 cytotox: 19

Results for C/C(=N\Nc1nncc2ccccc12)c1ccc(C(C)(C)C)cc1 ?
HIF-2a inh: -172; CF NFkB block: 10; KKLEB tox: -7; TRAIL sens C8: 13; hiPSC survival: 0

What do the screens show for `CCOC(=O)c1ccc(N/C=C/C(=O)c2ccc(OC)c(OC)c2)cc1`?
PPC-1+TRAIL kill: 8; HIF-2a inh: 0; CF NFkB block: 6; KKLEB tox: -3; TRAIL sens C8: 18; hiPSC survival: 0

How did Cc1cc(C(=O)Nc2ccc(Cl)cc2)c(C)n1-c1ccccc1 do in these assays?
PPC-1+TRAIL kill: 83*; HIF-2a inh: 73*; CF NFkB block: -15; KKLEB tox: -68*; TRAIL sens C8: 83*; hiPSC survival: -1; PPC1 cytotox: 79*

Results for CN(C)c1ccc(/C=N/NC(=O)c2ccn(C)n2)cc1 ?
PPC-1+TRAIL kill: 39; HIF-2a inh: -159; CF NFkB block: -3; KKLEB tox: 3; TRAIL sens C8: 49; hiPSC survival: -1; PPC1 cytotox: 26

What do the screens show for `CC(=O)Nc1ccc(NC(=O)COC(=O)COc2ccc3ccccc3c2)cc1`?
HIF-2a inh: 22; CF NFkB block: 31; KKLEB tox: -20; TRAIL sens C8: -9; hiPSC survival: 2

What do the screens show for `CN(CCCC(=O)N1CCCC(C(N)=O)C1)S(=O)(=O)c1ccc(F)cc1` (configuration not stated)?
HIF-2a inh: 9; CF NFkB block: -12; KKLEB tox: -1; TRAIL sens C8: -2; hiPSC survival: 0

What do the screens show for `Cc1nn(-c2nc3ccccc3[nH]2)c(=O)c2ccccc12`?
PPC-1+TRAIL kill: 97*; HIF-2a inh: 95*; CF NFkB block: -12; KKLEB tox: -78*; TRAIL sens C8: 96*; hiPSC survival: -3; PPC1 cytotox: 97*

How did CCCOc1ccc(-c2nnc(-c3ccco3)o2)cc1 do in these assays?
PPC-1+TRAIL kill: 46; HIF-2a inh: -32; CF NFkB block: -32; KKLEB tox: 6; TRAIL sens C8: 55*; hiPSC survival: -3; PPC1 cytotox: 44

What do the screens show for `N/C(=N\OC(=O)c1ccc(Cl)cc1Cl)c1ccccn1`?
PPC-1+TRAIL kill: 90*; HIF-2a inh: 39; CF NFkB block: -12; KKLEB tox: -68*; TRAIL sens C8: 90*; hiPSC survival: -6; PPC1 cytotox: 89*
